# Measurements: the supplement of paper PMC8728848
# Many of the other results were omitted from the sample, so the strongest signals are more common in it than they were.
# B1: PX9937F-bfa-516-16-516 (Bacteroides fragilis) (protein)
# chain: LDIDPTSSIADSNYWKTEAQFSTFNVGLHALLRECSFNFFLLGEPRADIYGDVPFGGEATQGMERLPFNTINKENTGISNFAGMYKVINQINLMIAKTKETTVLSEAGKNYYLGEAYGMRAYLYFHLLRSWGDVILYLDYTNGASLDLSNLSKAASPAEEVMKQIKEDITASEKGFGSDYSFKYGRYYWSMAATQMLKGEVYLWSGRQMGGGTADYTTAKTALQSIVSNANVSLQDDFSKVFAYNNKDNSEIIFSIRNAKDEYNMWDDRFRQNLVPQQAYMTSTYCNKEGVSFKDLPEGQLNGLIRLQIRYDLYNKAFRDGDTRKDASMTAVYQKQQDGTVKYIAPFCNKYQGVLLDGASQRSFLNDYPIYRYADCLLLLAEAKALLGEDPTAEINQVRERAYGKEFFEANKATLAYPNDKGDFYTDNKYMSGDEDPLEAILKERMREFMFEGKRWYDLRLLGADYVTKRTSAVATRLLWPINESVLTDNPALKQTPGYQN
# Experiments:
# Assay in all cases: glycan array binding signal (z-score within array); higher = stronger binding
# Conditions in all cases: glycan notation: IUPAC condensed, linker removed
# [1] = target: Fuc(a1-2)Gal(b1-3)GalNAc(b1-3)Gal(a1-4)Gal(b1-4)Glc
# Procedure, shortened: (§1)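 The Consortium for Functional Glycomics database supplied 3228 glycan arrays, of which those lacking an available protein sequence were dropped. The binding signal, a within-array Z-score, was averaged across arrays of the same protein sequence and across linkers. Negative scores can be read as non-binding.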
# [2] = target: Fuc(a1-2)Gal(b1-3)GlcNAc(b1-3)[Neu5Ac(a2-6)Gal(b1-4)GlcNAc(b1-6)]Gal(b1-4)Glc
# Procedure, shortened: as §1
# [3] = target: Fuc(a1-2)Gal(b1-4)GlcNAc(b1-2)Man(a1-3)[Fuc(a1-2)Gal(b1-4)GlcNAc(b1-2)Man(a1-6)]Man(b1-4)GlcNAc(b1-4)GlcNAc
# Procedure, shortened: as §1
# [4] = target: Fuc(a1-2)[Gal(a1-3)]Gal(b1-4)GlcNAc
# Procedure, shortened: as §1
# [5] = target: Fuc(a1-2)[Gal(a1-3)]Gal(b1-4)GlcNAc(b1-2)Man(a1-3)[Fuc(a1-2)[Gal(a1-3)]Gal(b1-4)GlcNAc(b1-2)Man(a1-6)]Man(b1-4)GlcNAc(b1-4)GlcNAc
# Procedure, shortened: as §1
# [6] = target: Fuc(a1-2)[Gal(a1-3)]Gal(b1-4)GlcNAc(b1-2)Man(a1-3)[Fuc(a1-2)[Gal(a1-3)]Gal(b1-4)GlcNAc(b1-2)Man(a1-6)]Man(b1-4)GlcNAc(b1-4)[Fuc(a1-6)]GlcNAc
# Procedure, shortened: as §1
# [7] = target: Fuc(a1-2)[GalNAc(a1-3)]Gal
# Procedure, shortened: as §1
# [8] = target: Fuc(a1-2)[GalNAc(a1-3)]Gal(b1-3)GlcNAc(b1-2)Man(a1-3)[Fuc(a1-2)[GalNAc(a1-3)]Gal(b1-3)GlcNAc(b1-2)Man(a1-6)]Man(b1-4)GlcNAc(b1-4)GlcNAc
# Procedure, shortened: as §1
# [9] = target: Fuc(a1-2)[GalNAc(a1-3)]Gal(b1-3)GlcNAc(b1-2)Man(a1-3)[Fuc(a1-2)[GalNAc(a1-3)]Gal(b1-3)GlcNAc(b1-2)Man(a1-6)]Man(b1-4)GlcNAc(b1-4)[Fuc(a1-6)]GlcNAc
# Procedure, shortened: as §1
# [10] = target: Fuc(a1-2)[GalNAc(a1-3)]Gal(b1-4)GlcNAc(b1-2)Man(a1-3)[Fuc(a1-2)[GalNAc(a1-3)]Gal(b1-4)GlcNAc(b1-2)Man(a1-6)]Man(b1-4)GlcNAc(b1-4)GlcNAc
# Procedure, shortened: as §1
# [11] = target: Fuc(a1-2)[GalNAc(b1-3)]Gal
# Procedure, shortened: as §1
# [12] = target: Fuc(a1-3)[Gal(b1-4)]GlcNAc
# Procedure, shortened: as §1
# [13] = target: Fuc(a1-3)[Gal(b1-4)]GlcNAc(b1-2)Man(a1-3)[Fuc(a1-3)[Gal(b1-4)]GlcNAc(b1-2)Man(a1-6)]Man(b1-4)GlcNAc(b1-4)GlcNAc
# Procedure, shortened: as §1
# [14] = target: Fuc(a1-3)[Gal(b1-4)]GlcNAc(b1-3)Gal(b1-3)[Fuc(a1-4)]GlcNAc
# Procedure, shortened: as §1
# Gal(a1-4)Gal(b1-4)GlcNAc = target: Gal(a1-4)Gal(b1-4)GlcNAc
# Procedure, shortened: as §1
# Gal(b1-3)GlcNAc = target: Gal(b1-3)GlcNAc
# Procedure, shortened: as §1
# [15] = target: Gal(b1-3)GlcNAc(b1-2)Man(a1-3)[GlcNAc(b1-4)][Gal(b1-3)GlcNAc(b1-2)Man(a1-6)]Man(b1-4)GlcNAc(b1-4)GlcNAc
# Procedure, shortened: as §1
# [16] = target: Gal(b1-3)GlcNAc(b1-3)Gal(b1-3)GlcNAc
# Procedure, shortened: as §1
# [17] = target: Gal(b1-3)GlcNAc(b1-3)Gal(b1-4)GlcNAc(b1-2)[Gal(b1-3)GlcNAc(b1-3)Gal(b1-4)GlcNAc(b1-6)]Man(a1-6)[Gal(b1-3)GlcNAc(b1-3)Gal(b1-4)GlcNAc(b1-2)Man(a1-3)]Man(b1-4)GlcNAc(b1-4)[Fuc(a1-6)]GlcNAc
# Procedure, shortened: as §1
# [18] = target: Gal(b1-3)GlcNAc(b1-3)Gal(b1-4)GlcNAc(b1-6)[Gal(b1-3)GlcNAc(b1-3)]Gal(b1-4)Glc
# Procedure, shortened: as §1
# [19] = target: Gal(b1-3)GlcNAc(b1-3)Gal(b1-4)[Fuc(a1-3)]GlcNAc(b1-6)[Gal(b1-3)GlcNAc(b1-3)]Gal(b1-4)Glc
# Procedure, shortened: as §1
# [20] = target: Gal(b1-3)[Fuc(a1-4)]GlcNAc(b1-6)GalNAc
# Procedure, shortened: as §1
# Gal(b1-4)GlcNAc(b1-2)Man = target: Gal(b1-4)GlcNAc(b1-2)Man
# Procedure, shortened: as §1
# [21] = target: Gal(b1-4)GlcNAc(b1-3)Gal(b1-4)GlcNAc(b1-3)Gal(b1-4)GlcNAc(b1-2)[Gal(b1-4)GlcNAc(b1-3)Gal(b1-4)GlcNAc(b1-3)Gal(b1-4)GlcNAc(b1-6)]Man(a1-6)[Gal(b1-4)GlcNAc(b1-3)Gal(b1-4)GlcNAc(b1-3)Gal(b1-4)GlcNAc(b1-2)Man(a1-3)]Man(b1-4)GlcNAc(b1-4)[Fuc(a1-6)]GlcNAc
# Procedure, shortened: as §1
# [22] = target: Gal(b1-4)GlcNAc(b1-3)Gal(b1-4)GlcNAc(b1-3)Gal(b1-4)GlcNAc(b1-3)Gal(b1-4)GlcNAc(b1-2)[Gal(b1-4)GlcNAc(b1-3)Gal(b1-4)GlcNAc(b1-3)Gal(b1-4)GlcNAc(b1-3)Gal(b1-4)GlcNAc(b1-6)]Man(a1-6)[Gal(b1-4)GlcNAc(b1-3)Gal(b1-4)GlcNAc(b1-3)Gal(b1-4)GlcNAc(b1-3)Gal(b1-4)GlcNAc(b1-2)Man(a1-3)]Man(b1-4)GlcNAc(b1-4)[Fuc(a1-6)]GlcNAc
# Procedure, shortened: as §1
binder,measurement,setting,value
B1,glycan array binding signal (z-score),[1],0.493
same,glycan array binding signal (z-score),[2],-0.097
same,glycan array binding signal (z-score),[3],-0.256
same,glycan array binding signal (z-score),[4],-0.012
same,glycan array binding signal (z-score),[5],1.48
same,glycan array binding signal (z-score),[6],-0.006
same,glycan array binding signal (z-score),[7],-0.222
same,glycan array binding signal (z-score),[8],-0.141
same,glycan array binding signal (z-score),[9],-0.135
same,glycan array binding signal (z-score),[10],2.69
same,glycan array binding signal (z-score),[11],1.64
same,glycan array binding signal (z-score),[12],-0.071
same,glycan array binding signal (z-score),[13],-0.045
same,glycan array binding signal (z-score),[14],-0.161
same,glycan array binding signal (z-score),Gal(a1-4)Gal(b1-4)GlcNAc,-0.077
same,glycan array binding signal (z-score),Gal(b1-3)GlcNAc,-0.207
same,glycan array binding signal (z-score),[15],0.179
same,glycan array binding signal (z-score),[16],-0.041
same,glycan array binding signal (z-score),[17],7.79
same,glycan array binding signal (z-score),[18],-0.142
same,glycan array binding signal (z-score),[19],-0.388
same,glycan array binding signal (z-score),[20],1.88
same,glycan array binding signal (z-score),Gal(b1-4)GlcNAc(b1-2)Man,-0.006
same,glycan array binding signal (z-score),[21],4.38
same,glycan array binding signal (z-score),[22],3.95
